The values that follow come from PubChem BioAssay (Tox21).

Assay [1] deals with Luciferin 4-monooxygenase (Photinus pyralis) (UniProt P08659). As to the kind of experiment: qHTS assay to identify small molecule inhibitors of firefly luciferase (AID 1224835). Note: nearly all actives have a fitted effect of over 25% in size. Note: potency is the fitted concentration of half-maximal effect. In outline:
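Inhibition of purified Photinus luciferase is measured by luminescence. Substrate levels (D-luciferin, ATP) sit at their KM values. Each compound is tested in a concentration series.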
For orientation: qHTS replaces the single test concentration by a dilution series.

Assay [2] can be described thus: qHTS assay to identify small molecule agonists of the constitutive androstane receptor (CAR) signaling pathway - cell viability counter screen (AID 1224836). Note: nearly all actives have a fitted effect of over 45% in size. Note: potency is the fitted concentration of half-maximal effect. In outline:
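HepG2-CYP2B6-hCAR, 2500 cells/well, 4 h pre-incubation; cpd 15 conc + PK11195 0.75 uM final; 23 h, 37 C/5% CO2; CellTiter-Fluor, fluorescence.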

The nature of assay [3]: qHTS assay to identify small molecule antagonists of the constitutive androstane receptor (CAR) signaling pathway - cell viability counter screen (AID 1224837). Note: nearly all actives have a fitted effect of over 45% in size. Note: potency is the fitted concentration of half-maximal effect. In outline:
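Cytotoxicity counter-screen: CellTiter-Fluor fluorescence after 23 h compound exposure (15-point qHTS) in double-stable HepG2-CYP2B6-hCAR cells, with 50 nM CITCO added.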

Assay [4] concerns the target Nuclear receptor subfamily 1 group I member 3 (Homo sapiens) (UniProt Q14994). As to the kind of experiment: qHTS assay to identify small molecule antagonists of the constitutive androstane receptor (CAR) signaling pathway (AID 1224838).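 Note: HepG2 cells stably expressing hCAR with CYP2B6 luciferase reporter stimulated by CITCO; nearly all actives have a fitted effect of over 40% in size.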 Note: potency is the fitted concentration of half-maximal effect. In outline: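 Antagonism measured as luciferase signal (ONE-Glo, 30 min, room temperature) in CAR-stimulated cells: HepG2-CYP2B6-hCAR double-stable line exposed 24 hr at 37 C to compound in a 15-point series plus 50 nM CITCO.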

A short description of assay [5]: qHTS assay to identify small molecule antagonists of the estrogen related receptor signaling pathway with the pleiotropic PPARgamma coactivator (PGC) from Tox21 10K library - cell viability counter screen (AID 1224840; active = well fitted cell-killing curve with a large enough effect in the repeat runs, not every such curve was filed as active; note: nearly all actives have a fitted effect of over 40% in size; note: potency is the fitted concentration of half-maximal effect). In outline:
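Counter-screen for cytotoxicity: after 17.5 h compound exposure at 37 C, CellTiter-Fluor reagent added to PGC/ERR cells for 30 min and fluorescence read. Cells were seeded at 2,000 per well 6 h before dosing.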

Assay [6] in a line: qHTS assay to identify small molecule antagonists of the estrogen related receptor signaling pathway with the pleiotropic PPARgamma coactivator (PGC) from Tox21 10K library (AID 1224841; call rule not given here; note: actives are mostly falling curves and most rising ones were filed inactive; nearly all actives have a fitted effect of over 50% in size; note: potency is the fitted concentration of half-maximal effect). In outline:
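Luminescence (One-Glo, 30 min at room temperature) after 18 h compound treatment at 37 C of PGC/ERR reporter cells plated at 2,000 cells/well and settled 6 h beforehand.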

The nature of assay [7]: qHTS assay to identify small molecule agonists of the estrogen related receptor signaling pathway with the pleiotropic PPARgamma coactivator (PGC) from Tox21 10K library (AID 1224842). Note: nearly all actives have a fitted effect of over 15% in size. The gist of the method: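 Luminescence from One-Glo (30 min, room temperature) measured after PGC/ERR cells had 18 h at 37 C with pinned compound (23 nL in DMSO). Cells had been seeded at 2,000 per well and pre-incubated 6 h.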

A short description of assay [8]: qHTS assay to identify small molecule agonists of the hypoxia (HIF-1) signaling pathway - cell viability counter screen (AID 1224844; calls by dose curve; note: nearly all actives have a fitted effect of over 50% in size; note: potency is the fitted concentration of half-maximal effect). The gist of the method:
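Cytotoxicity measured by CellTiter-Glo ATP luminescence in the wells also read for beta-lactamase signal. Cells were HRE-bla ME-180 (2,000/well, 0.5% dialyzed FBS), exposed to compounds for 17 h at 37C.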

Assay [9] has as its target Nuclear receptor subfamily 1 group I member 3 (Homo sapiens) (UniProt Q14994). As to the kind of experiment: qHTS assay to identify small molecule agonists of the constitutive androstane receptor (CAR) signaling pathway (AID 1224839).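 Note: HepG2 cells stably carrying human CAR and a CYP2B6 luciferase reporter; series mostly up to about 92 µM; nearly all actives have a fitted effect of over 15% in size.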 The gist of the method:
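HepG2-CYP2B6-hCAR cells, 2500/well, 4 h pre-incubation; compounds 15 conc.; PK11195 0.75 uM final; 24 h, 37 C/5% CO2; ONE-Glo luciferase read.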

For assay [10], the target named is Thyrotropin receptor (Homo sapiens) (UniProt P16473). As to the kind of experiment: qHTS assay to identify small molecule agonists of the thyroid stimulating hormone receptor (TSHR) signaling pathway (AID 1224843; calls by dose curve; note: nearly all actives have a fitted effect of over 45% in size). In outline: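 Agonist activity read as cAMP rise via d2/cryptate HTRF competition, 1 h room-temperature detection, in HEK293 cells expressing TSHR. Fifteen-point titrations, each run in triplicate, with a 30 min room-temperature incubation beforehand.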

Inconclusive results are not listed. Activity calls are given as the source filed them. Unless noted, calls come from the whole dose curve; as a rule, active = well fitted curve in the direction sought with a large enough effect in the repeat runs; inconclusive = weak or mixed curves; inactive = no such curve, though single readings can be large; an effect the other way counts as inactive or inconclusive.

Chain of Thyrotropin receptor (Homo sapiens) (P16473 whole entry, looked up): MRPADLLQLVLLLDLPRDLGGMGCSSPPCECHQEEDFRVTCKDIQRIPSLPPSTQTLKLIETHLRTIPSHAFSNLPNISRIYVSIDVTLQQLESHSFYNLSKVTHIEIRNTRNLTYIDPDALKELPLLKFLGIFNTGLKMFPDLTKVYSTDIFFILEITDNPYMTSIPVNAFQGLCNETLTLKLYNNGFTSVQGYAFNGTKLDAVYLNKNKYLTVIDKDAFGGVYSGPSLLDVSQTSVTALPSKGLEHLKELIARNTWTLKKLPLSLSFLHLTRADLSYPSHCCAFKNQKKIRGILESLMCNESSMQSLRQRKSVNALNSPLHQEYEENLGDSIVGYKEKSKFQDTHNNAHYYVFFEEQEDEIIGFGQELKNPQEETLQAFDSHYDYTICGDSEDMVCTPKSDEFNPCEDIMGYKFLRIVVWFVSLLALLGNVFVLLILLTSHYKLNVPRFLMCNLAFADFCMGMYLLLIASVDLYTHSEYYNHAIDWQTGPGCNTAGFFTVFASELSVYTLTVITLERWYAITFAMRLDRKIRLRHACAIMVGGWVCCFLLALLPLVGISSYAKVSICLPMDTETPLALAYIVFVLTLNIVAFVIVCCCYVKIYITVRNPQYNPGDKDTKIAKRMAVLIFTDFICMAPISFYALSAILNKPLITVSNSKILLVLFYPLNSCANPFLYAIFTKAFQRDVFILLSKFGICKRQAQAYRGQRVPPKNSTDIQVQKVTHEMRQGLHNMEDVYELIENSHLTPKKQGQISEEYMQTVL
Chain of Nuclear receptor subfamily 1 group I member 3 (Homo sapiens) (Q14994 whole entry, looked up): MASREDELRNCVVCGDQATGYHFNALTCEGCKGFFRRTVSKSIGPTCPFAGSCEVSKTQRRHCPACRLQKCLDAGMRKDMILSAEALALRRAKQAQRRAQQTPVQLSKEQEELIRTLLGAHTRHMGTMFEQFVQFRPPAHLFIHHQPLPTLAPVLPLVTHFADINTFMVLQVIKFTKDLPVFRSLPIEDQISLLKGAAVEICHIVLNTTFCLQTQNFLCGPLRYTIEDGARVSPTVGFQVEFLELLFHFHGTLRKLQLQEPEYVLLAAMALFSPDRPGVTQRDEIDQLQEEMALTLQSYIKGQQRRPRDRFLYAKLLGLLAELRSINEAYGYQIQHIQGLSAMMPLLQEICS
Chain of Luciferin 4-monooxygenase (Photinus pyralis) (P08659 whole entry, looked up): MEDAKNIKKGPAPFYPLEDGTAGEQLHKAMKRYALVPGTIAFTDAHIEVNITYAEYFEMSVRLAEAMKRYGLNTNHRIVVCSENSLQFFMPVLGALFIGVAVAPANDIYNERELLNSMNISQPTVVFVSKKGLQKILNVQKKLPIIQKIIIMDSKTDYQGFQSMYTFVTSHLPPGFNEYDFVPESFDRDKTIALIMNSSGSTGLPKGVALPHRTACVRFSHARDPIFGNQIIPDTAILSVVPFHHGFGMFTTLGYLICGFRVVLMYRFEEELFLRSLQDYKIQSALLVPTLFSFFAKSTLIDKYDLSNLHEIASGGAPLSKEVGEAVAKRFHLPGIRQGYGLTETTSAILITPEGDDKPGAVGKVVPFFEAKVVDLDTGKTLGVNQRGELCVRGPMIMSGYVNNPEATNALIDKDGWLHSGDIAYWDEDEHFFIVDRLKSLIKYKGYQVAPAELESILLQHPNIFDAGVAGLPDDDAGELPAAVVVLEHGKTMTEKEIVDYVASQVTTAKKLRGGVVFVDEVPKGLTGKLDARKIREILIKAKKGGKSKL

Take `C1=Cc2ccccc2C1`: the Potency entry in [1], in [2], in assay [3], in [4], in [5] and in [6] was “inactive” in each case. Moreover, the Potency entry in assay [7] and in assay [8] was “inactive” throughout.
With `CN1CCC[C@@H]1c1cccnc1`, the Potency result in [1], in assay [2], in [3], in [4] and in [5] was “inactive” each time.
In the case of `CC(C)(C)c1cc(CCC(=O)OCC(COC(=O)CCc2cc(C(C)(C)C)c(O)c(C(C)(C)C)c2)(COC(=O)CCc2cc(C(C)(C)C)c(O)c(C(C)(C)C)c2)COC(=O)CCc2cc(C(C)(C)C)c(O)c(C(C)(C)C)c2)cc(C(C)(C)C)c1O`, the Potency result in assay [1], in [2], in assay [3], in [4], in assay [9] and in assay [5] was “inactive” throughout. Moreover, the Potency entry in assay [10] and in assay [8] was “inactive” each time.
Turning to `CN(C)CCCNCCCN`, the Potency entry in assay [1], in assay [2], in [3], in assay [4], in assay [9] and in assay [5] was “inactive” throughout. The Potency entry in assay [10] and in assay [8] was “inactive” each time.
On to `NCCCN(CCO)CCO`, for which the Potency result in [1], in assay [2], in [3], in assay [4], in assay [9] and in assay [5] was “inactive” each time. In addition, the Potency entry in assay [10] and in assay [8] was “inactive” throughout.
On to `O=C1CCCCCO1`, for which the Potency result in assay [1], in assay [2], in assay [3], in assay [4], in assay [9] and in assay [5] was “inactive” throughout. The Potency entry in [10] and in assay [8] was “inactive” each time.
In the case of `O=[N+]([O-])c1cc[n+]([O-])cc1`, the Potency entry in assay [1], in [9] and in assay [8] was “inactive” throughout. Moreover, the results for the Potency in [2], in [3] and in assay [4] were 30.6 µM (active), 30.6 µM (active) and 43.3 µM (active), respectively.
On to `O=C(O)/C=C/c1cnc[nH]1`, for which the Potency entry in assay [1], in assay [2], in assay [3], in assay [4], in [9] and in [5] was “inactive” throughout. For the same compound, the Potency entry in assay [10] and in [8] was “inactive” in each case.
On to `Nc1cnn([C@@H]2O[C@H](CO)[C@@H](O)[C@H]2O)c(=O)n1`, for which the Potency result in assay [1], in assay [2], in [3], in [4], in assay [9] and in [10] was “inactive” each time. Besides, the Potency result in [8] was “inactive”.
For the compound `O=C(Nc1ccccc1)OCC(CN1CCCCC1)OC(=O)Nc1ccccc1` (stereo not drawn), the Potency entry in [1], in assay [2], in assay [3], in assay [4], in assay [9] and in assay [5] was “inactive” each time. In addition, the Potency entry in [10] and in assay [8] was “inactive” throughout.
For `N[C@H]1C(O)O[C@H](CO)[C@H](O)[C@@H]1O` (stereo partly drawn), the Potency result in assay [1], in assay [2], in assay [3], in [4], in assay [5] and in assay [6] was “inactive” in each case. Also, the Potency result in assay [7], in assay [10] and in [8] was “inactive” in each case.
Regarding `N#Cc1c(F)cccc1F`, the Potency result in [1], in assay [2], in assay [3], in assay [4], in assay [9] and in [5] was “inactive” in each case. Further, the Potency result in [10] and in assay [8] was “inactive” each time.
For `CCOC(=O)CC(=O)c1cc(F)c(Cl)nc1Cl`, the Potency in assay [1] is 40.9 µM (active). The Potency result in [2], in [3], in assay [4], in assay [9], in assay [5] and in assay [8] was “inactive” each time.
Regarding `N#CCCNCCC#N`, the Potency result in [1], in [2], in [3], in assay [4], in assay [9] and in assay [5] was “inactive” in each case. In addition, the Potency result in assay [10] and in assay [8] was “inactive” throughout.
For `CC(Cc1cccc(C(F)(F)F)c1)NCCOC(=O)c1ccccc1` (stereo not drawn), the Potency entry in assay [1], in assay [2], in assay [3], in [4], in assay [9] and in assay [5] was “inactive” each time. Further, the Potency entry in [10] and in assay [8] was “inactive” in each case.
For the compound `O=C1[C@H](CC[C@H](O)c2ccc(F)cc2)[C@@H](c2ccc(O)cc2)N1c1ccc(F)cc1`, the Potency result in [1], in [2], in assay [3], in [4], in assay [5] and in [7] was “inactive” throughout. In addition, the Potency entry in assay [10] is “inactive”. Further, the Potency in assay [6] is 26.6 µM (active).
On to `Cc1ccc(C(C)c2ccc(C)c(C)c2)cc1C`, for which the Potency result in [1], in assay [2], in assay [3], in assay [4], in [9] and in assay [5] was “inactive” each time. In addition, the Potency entry in [8] is “inactive”.
As to `CC(C)(C)c1cc(CO)cc(C(C)(C)C)c1O`, the Potency entry in assay [1], in [2], in assay [3], in assay [4], in [5] and in [7] was “inactive” each time. The Potency result in [10] and in [8] was “inactive” in each case.
With `Cc1ncsc1CCO`, the Potency result in [1], in [2], in assay [3], in assay [4], in assay [9] and in [5] was “inactive” in each case. Further, the Potency result in assay [10] and in assay [8] was “inactive” in each case.
For the compound `C[C@H](CCC(=O)O)[C@H]1CC[C@H]2[C@@H]3[C@H](O)C[C@@H]4C[C@H](O)CC[C@]4(C)[C@H]3CC[C@]12C`, the Potency in [1] was 79.9 µM (active). The Potency result in assay [2], in [3], in assay [4], in assay [5], in assay [6] and in assay [10] was “inactive” in each case.
Regarding `CCCCOC(=O)c1ccccc1C(=O)OCC(CC)CCCC` (stereo not drawn), the Potency entry in assay [1], in assay [2], in assay [3], in assay [4], in assay [9] and in assay [5] was “inactive” throughout. Further, the Potency entry in assay [10] and in assay [8] was “inactive” in each case.
In the case of `CCCC(=O)OCC`, the Potency entry in assay [1], in assay [2], in [3], in assay [4], in assay [9] and in assay [5] was “inactive” each time. For the same compound, the Potency entry in assay [10] and in assay [8] was “inactive” throughout.
For the compound `CNS(=O)(=O)Cc1ccc2[nH]cc(CCN(C)C)c2c1`, the Potency entry in [1], in assay [2], in [3], in assay [4] and in assay [5] was “inactive” throughout.
On to `C#CCOC(=O)[C@@H](C)Oc1ccc(Oc2ncc(Cl)cc2F)cc1`, for which the Potency entry in assay [1], in [2], in assay [3], in [4], in [5] and in assay [6] was “inactive” each time. Moreover, the Potency entry in assay [7] and in assay [8] was “inactive” in each case.
Turning to `C=C(C)C(=O)OCCN(C)C`, the Potency result in assay [1], in assay [2], in assay [3], in [4] and in assay [5] was “inactive” in each case.
Regarding `NC(N)=NN=C(/C=C/c1ccc([N+](=O)[O-])o1)/C=C/c1ccc([N+](=O)[O-])o1`, the Potency in assay [1] is 27.5 µM (active); in assay [2], 3.35 µM (active); in assay [3], 2.37 µM (active); in assay [4], 2.98 µM (active); in assay [5] it was 2.98 µM (active); in assay [6], 6.68 µM (active). Moreover, the Potency in [8] was 8.49 µM (active). Besides, the Potency result in [7] and in [10] was “inactive” throughout.
Consider `NCCCOCCOCCOCCCN`, for which the Potency result in assay [1], in assay [2], in [3], in [4], in assay [9] and in assay [5] was “inactive” each time. The Potency result in [10] was “inactive”. In assay [8], the Potency is 15.5 µM (active).
Consider `O=C(O)COC(=O)Cc1ccccc1Nc1c(Cl)cccc1Cl`, for which the Potency entry in assay [1], in [2], in [3], in assay [5], in assay [6] and in assay [7] was “inactive” throughout. Further, the Potency entry in [10] and in assay [8] was “inactive” throughout.
Regarding `O=C(O)c1cn(C2CC2)c2cc(Cl)c(F)cc2c1=O`, the Potency result in [1], in assay [2], in [3], in [9], in assay [5] and in [10] was “inactive” in each case. Also, the Potency entry in assay [8] is “inactive”.
